Results as given in PubChem BioAssay (NCATS).
Records with an inconclusive call do not appear. Where a call stands in place of a potency, no number is given. Calls of active or inactive are those of the source. The call rests on the fitted dose curve; in most records, active means well fitted cell-killing curve with a large enough effect; inconclusive means small, poorly fitted or top-dose-only effect; inactive means flat fitted curve, though single readings scatter.

assay: qHTS of pediatric cancer cell lines to identify multiple opportunities for drug repurposing: Primary screen for control Hh wild type fibroblast cells (AID 1347106); details: Hh wild-type fibroblast viability, CellTiter-Glo luminescence, 48 h; series mostly up to 46 µM; further: nearly all actives have a fitted effect of over 55% in size
Excerpt: Drug repurposing or repositioning has been offered as a strategy for drug development in oncology programs. This approach has special potential for childhood cancers and other rare or orphan diseases, where the expected return on new drug development has been a disincentive to pharmaceuticals.
In this project we exploit the poly-pharmacology of drugs to discover new indications via phenotypic screening of a panel of 19 well-characterized cell lines derived from solid tumors seen in children and adolescents. The goal is to identify approved drugs with previously unrecognized anticancer properties that has the potential to reveal new mechanisms and biological processes involved in carcinogenesis or drug resistance. We employed a titration-based paradigm (quantitative high-throughput screening or qHTS), where all compounds were tested at multiple concentrations for their effect on cell viability. Concentration-response curves (CRCs) were derived directly from the primary screen, and both potency and efficacy values were used to identify compounds with robust bioactivity profiles. We screened the NIH Chemical Genomics Center (NCGC) Pharmaceutical Collection (NPC) and Mechanism Interrogation Plate (MIPE) small molecule collections of approved and investigational compounds against these cell lines; and measured metabolically active cells after 48 hours of compound treatment as a proxy for cell viability.
Assay Submitter: Nathalia J. Martinez, National Center for Advancing Translational Sciences, National Institutes of Health, Rockville, MD, USA; email: natalia.martinez@nih.gov
[1] Shen, M et al. Quantitative high-throughput phenotypic screening of pediatric cancer cell lines identifies multiple opportunities for drug repurposing. Oncotarget 2017 Dec 19;9(4):4758-4772. PMID 29435139.
The cells were obtained from University of North Carolina (UNC), Pediatric Preclinical Testing Program (PPT), and Coriell Institute (CI).
qHTS cell viability assay:
Cells were assayed in growth media at a density of 500-1,000 cells/well. Five microliters of cells were dispensed into 1,536-well, white, solid-bottom, TC-treated plates (Greiner Bio One) using a multidrop dispenser and incubated at 37 degrees C, 5% CO2, under a humidified atmosphere for 5 hours. Twenty-three nanoliters of compounds and controls (neutral control DMSO or positive control bortezomib at final concentration of 2.3 µM) were subsequently transferred by Kalypsys pintool. For primary screens, the MIPE collection was tested at 11-point dilutions (final concentrations range from 0.78 nM to 46 µM) and the NPC collection at 8-point dilutions (final concentrations range from 0.59 nM to 46 µM). Compounds tested in follow-up screens were assayed at 11-point dilutions. Cells were incubated for 48 hours, followed by addition of 3 µL of CellTiter-Glo (Promega). After a 15 min incubation at room temperature, samples were analyzed for luminescence intensity using a ViewLux High-throughput CCD imager equipped with clear filters.
Potency means the concentration at half of the fitted maximal effect.

SMILES | Potency
CC(=O)OCC(CCn1cnc2cnc(N)nc21)COC(C)=O | inactive
CCN1CCCC1CNC(=O)c1cc(S(=O)(=O)CC)c(N)cc1OC (stereo not given) | inactive
NS(=O)(=O)c1cc2c(cc1Cl)NCNS2(=O)=O | inactive
Cc1cn([C@H]2C[C@H](N=[N+]=[N-])[C@@H](CO)O2)c(=O)[nH]c1=O | inactive
Clc1ccc(C(c2ccccc2Cl)C(Cl)Cl)cc1 (stereo not given) | inactive
CN(Cc1cnc2nc(N)nc(N)c2n1)c1ccc(C(=O)N[C@@H](CCC(=O)O)C(=O)O)cc1 | inactive
CN1CCN2c3ccccc3Cc3ccccc3C2C1 (stereo not given) | inactive
Cn1c(=O)c2c(ncn2C)n(C)c1=O | inactive
Clc1ccc2nsnc2c1NC1=NCCN1 | inactive
CN(CCOc1ccc(NS(C)(=O)=O)cc1)CCc1ccc(NS(C)(=O)=O)cc1 | inactive
COc1ccc(CCN(C)CCCC(C#N)(c2ccc(OC)c(OC)c2)C(C)C)cc1OC (stereo not given) | inactive
O=C1c2c(O)ccc(O)c2C(=O)c2c(NCCNCCO)ccc(NCCNCCO)c21 | 13.3 µM (active)
CC(C)(Oc1ccc(C2CC2(Cl)Cl)cc1)C(=O)O (stereo not given) | inactive
CCC1(C)CC(=O)NC1=O (stereo not given) | inactive
NC(=O)OCC(COC(N)=O)c1ccccc1 | inactive
Cc1cnc(C(=O)NCCc2ccc(S(=O)(=O)NC(=O)NC3CCCCC3)cc2)cn1 | inactive
Clc1ccccc1C(c1ccccc1)(c1ccccc1)n1ccnc1 | inactive
Cc1cc(C(C)(C)C)c(O)c(C)c1CC1=NCCN1 | inactive
OCCN1CCN(CCCN2c3ccccc3Sc3ccc(C(F)(F)F)cc32)CC1 | inactive
CC12CC3CC(C)(C1)CC(N)(C3)C2 | inactive

SMILES | Potency
Cc1ccc(-c2cc(C(F)(F)F)nn2-c2ccc(S(N)(=O)=O)cc2)cc1 | inactive
O=C(CCCN1CCC(O)(c2ccc(Cl)cc2)CC1)c1ccc(F)cc1 | inactive
C[C@@H]1CC(=O)NN=C1c1ccc(NN=C(C#N)C#N)cc1 | inactive
COc1cc2nc(N3CCN(C(=O)C4COc5ccccc5O4)CC3)nc(N)c2cc1OC (stereo not given) | inactive
COc1nc(C)nc(Cl)c1NC1=NCCN1 | inactive
CC(CCc1ccc(O)cc1)NCCc1ccc(O)c(O)c1 (stereo not given) | inactive
CCCCc1oc2ccccc2c1C(=O)c1cc(I)c(OCCN(CC)CC)c(I)c1 | inactive
CN(C)C(=N)N=C(N)N | inactive
CC(C)NCC(O)c1ccc(O)c(O)c1 (stereo not given) | inactive
CCOC(=O)c1ncn2c1CN(C)C(=O)c1cc(F)ccc1-2 | inactive
NC12CC3CC(CC(C3)C1)C2 | inactive
C[C@](N)(Cc1ccc(O)c(O)c1)C(=O)O | inactive
CN1CCC(=C2c3ccccc3CC(=O)c3sccc32)CC1 | inactive
Cn1c(=O)c2[nH]cnc2n(C)c1=O | inactive
CCC1(c2ccccc2)C(=O)NCNC1=O | inactive
CC(C)NCC(O)COc1ccc(CCOCC2CC2)cc1 (stereo not given) | inactive
OCCN(CCO)c1nc(N2CCCCC2)c2nc(N(CCO)CCO)nc(N3CCCCC3)c2n1 | inactive
COc1ccc2[nH]cc(CCNC(C)=O)c2c1 | inactive
CC(C)Cc1ccc(C(C)C(=O)O)cc1 (stereo not given) | inactive
C[C@H]1c2cccc(O)c2C(O)=C2C(=O)[C@]3(O)C(O)=C(C(N)=O)C(=O)[C@@H](N(C)C)[C@@H]3[C@@H](O)[C@@H]21 | inactive
